Assay results from PubChem BioAssay (NCI).
About 83,000 compounds went through this panel and 20% of them were active in at least one assay; those are over-represented in the sample as a whole.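 96-well plates, one dose, 48 hours. Percent growth reported; active if below 10.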 A number with no mark means an inactive call. Active and inactive are the calls of the source.

What follows are molecules tested on SF-295 CNS (assay: NCI-60 one-dose screen, 48 h (100 = growth as untreated, 0 = no growth, -100 = all killed)). Details: 10 µM unless noted.

SMILES	growth
CC(=O)Nc1ccc2c(c1)Cc1c(F)cccc1-2	109%
COc1ccc(-c2cncnc2N)cc1OC	97.5%
CN(C)c1ccc2cc(-c3ccc(Cl)c(Cl)c3)c(N)nc2c1	11.9%
O=C(Nc1ccccn1)[C@H](O)[C@@H](O)C(=O)N1CCOCC1	109%
O=C(NC(=S)Nc1ccc(-c2nc3ccccc3[nH]2)cc1)c1ccc2ccccc2c1	19.7%
CCCCCCN(CCCCCC)CC(O)c1cccc2ccc(Cl)cc12 (stereo not drawn)	42%
Cc1ccc(S(=O)(=O)N(CC[C@@H]2C[C@H]2c2cc3ccccc3o2)C(=O)NC2CCCCC2)cc1	110%
Clc1ccc2[nH]c3c(NCCCN4CCOCC4)ncnc3c2c1	64.7%
Fc1ccc(Nc2ccc3cc(OCCCN4CCOCC4)ccc3n2)cc1F	19.7%
CNC(=O)NCC1OC(n2cnc3c(NC(=O)Nc4ccccc4)ncnc32)C2OC(C)(C)OC12 (stereo not drawn)	119%
CCN(CC)CCOC(=O)Nc1ccccc1Cl	104%
N=C(N)c1ccc(-c2ccc(-c3ccc(Cl)c(Cl)c3)o2)cc1	-80% (active)
Cc1[nH]c(-c2nc3ccccc3[nH]2)c(C)c1C(=O)N1CCc2sccc2C1	100%
CC(C)(C)c1ccc(C(=O)Nc2sc3c(c2C(N)=O)CCC(=O)C3)cc1	-48.3% (active)
Cc1nc(Nc2ccccn2)sc1C(=O)/C=C/c1ccc(Br)cc1	72.8%
C/C(=N\NC(=O)Cn1c(-c2ccc(S(C)(=O)=O)cc2)nc2cc(Cl)ccc21)c1ccc(Cl)cc1	81.1%
CCOC(=O)c1c(C)[nH]c(C(=O)CCC(=O)OC)c1C	91.8%
C=C1C(=O)O[C@H]2[C@H]1CC/C(COC(=O)NCc1ccc(Cn3c(=O)sn(CCCCl)c3=O)cc1)=C\CC[C@@]1(C)O[C@@H]21	101%
COc1cc(C2C=C(c3cccc(NC(C)=O)c3)Nc3ncnn32)cc(OC)c1OC (stereo not drawn)	-58% (active)
O=C(Oc1ccc[nH]c1=O)c1cc([N+](=O)[O-])cc([N+](=O)[O-])c1	113%

SMILES	growth
COc1ccc(Oc2nc(Nc3ccc(N4CCOCC4)nc3)ncc2NC(=O)c2cc(OC)cc(OC)c2)cc1	83.7%
COC(=O)c1ccc2oc(NC(=O)c3ccc(N4CCOCC4)c([N+](=O)[O-])c3)nc2c1	97.7%
O=C1Nc2ccccc2/C1=N/N=C/c1ccc(OC2OC(CO)C(O)C(O)C2O)cc1 (stereo not drawn)	110%
C=CC(=O)Nc1cccc(C)c1Nc1cc(-c2cccnc2Cc2c(C)c(OC)cc(OC)c2C)ncn1	43%
OC(COc1cccc2ccccc12)CN1CCN(c2ccccc2)CC1 (stereo not drawn)	73.3%
CC(=O)Nc1cccc(C2=CC(c3ccc(C)cc3)n3ncnc3N2)c1 (stereo not drawn)	114%
O=C(CC12CC3CC(CC(C3)C1)C2)NCCOCCOCCNC(=O)c1cc2c(o1)C(=O)c1ccccc1C2=O	-94.2% (active)
N=C(N)c1ccc(-c2ccc(/C=C/c3ccccc3)s2)cc1	-61.7% (active)
CNC1(C#N)CCN(Cc2ccccc2)CC1	95.2%
O=C(/C=C/C12c3ccccc3C(c3ccccc31)C1C(=O)N(c3ccccc3)C(=O)C12)c1ccc(Cl)cc1 (stereo not drawn)	6.27% (active)
CCNCCNc1cc(-c2ccc(Cl)cc2)c(C#N)c2nc3ccccc3n12	-77.6% (active)
CN(C)c1ccc2cc(-c3ccccc3F)c(N)nc2c1	0.224% (active)
O=C1Nc2ccccc2/C1=N/N=C/c1c[nH]c2ccccc12	95.6%
COc1ccc(/C=C(\C#N)n2nnc3ccccc32)cc1	-3.98% (active)
N#Cc1c(Oc2ccc([N+](=O)[O-])cc2)nc2sc3cc(Cl)ccc3n2c1=N	76.4%
O=C(NCCOCCOCCOCCNC(=O)c1cc2c(o1)C(=O)c1ccccc1C2=O)NC12CC3CC(CC(C3)C1)C2	-91.9% (active)
O=C(Oc1ccc([N+](=O)[O-])cc1)c1ccc(CBr)cc1	103%
CCn1c(Sc2nnc(NC(=O)CCN3CCCC3)s2)nc2c1c(=O)n(C)c(=O)n2C	107%
CC(=[N-])N1CCC[C@@H](Nc2c3ccccc3nc3ccccc23)C1.[Cl][Pt].[NH-]CCC[NH-]	56.8%

The molecules below were run on SF-539 CNS in the same assay as above. Details: 10 µM unless noted.

SMILES	growth
CC(=O)Nc1ccc2c(c1)Cc1c(F)cccc1-2	99.4%
COc1ccc(-c2cncnc2N)cc1OC	107%
CN(C)c1ccc2cc(-c3ccc(Cl)c(Cl)c3)c(N)nc2c1	48.5%
O=C(Nc1ccccn1)[C@H](O)[C@@H](O)C(=O)N1CCOCC1	107%
O=C(NC(=S)Nc1ccc(-c2nc3ccccc3[nH]2)cc1)c1ccc2ccccc2c1	-30.8% (active)
CCCCCCN(CCCCCC)CC(O)c1cccc2ccc(Cl)cc12 (stereo not drawn)	65.5%
Cc1ccc(S(=O)(=O)N(CC[C@@H]2C[C@H]2c2cc3ccccc3o2)C(=O)NC2CCCCC2)cc1	95%
Clc1ccc2[nH]c3c(NCCCN4CCOCC4)ncnc3c2c1	95.4%
Fc1ccc(Nc2ccc3cc(OCCCN4CCOCC4)ccc3n2)cc1F	37.5%
CNC(=O)NCC1OC(n2cnc3c(NC(=O)Nc4ccccc4)ncnc32)C2OC(C)(C)OC12 (stereo not drawn)	83.9%
CCN(CC)CCOC(=O)Nc1ccccc1Cl	102%
N=C(N)c1ccc(-c2ccc(-c3ccc(Cl)c(Cl)c3)o2)cc1	-89.1% (active)
Cc1[nH]c(-c2nc3ccccc3[nH]2)c(C)c1C(=O)N1CCc2sccc2C1	87.5%
CC(C)(C)c1ccc(C(=O)Nc2sc3c(c2C(N)=O)CCC(=O)C3)cc1	-77.8% (active)
Cc1nc(Nc2ccccn2)sc1C(=O)/C=C/c1ccc(Br)cc1	84.7%
C/C(=N\NC(=O)Cn1c(-c2ccc(S(C)(=O)=O)cc2)nc2cc(Cl)ccc21)c1ccc(Cl)cc1	83.1%
CCOC(=O)c1c(C)[nH]c(C(=O)CCC(=O)OC)c1C	100%
C=C1C(=O)O[C@H]2[C@H]1CC/C(COC(=O)NCc1ccc(Cn3c(=O)sn(CCCCl)c3=O)cc1)=C\CC[C@@]1(C)O[C@@H]21	-7.17% (active)
COc1cc(C2C=C(c3cccc(NC(C)=O)c3)Nc3ncnn32)cc(OC)c1OC (stereo not drawn)	-5.24% (active)
O=C(Oc1ccc[nH]c1=O)c1cc([N+](=O)[O-])cc([N+](=O)[O-])c1	99.3%

SMILES	growth
COc1ccc(Oc2nc(Nc3ccc(N4CCOCC4)nc3)ncc2NC(=O)c2cc(OC)cc(OC)c2)cc1	78.2%
COC(=O)c1ccc2oc(NC(=O)c3ccc(N4CCOCC4)c([N+](=O)[O-])c3)nc2c1	89.6%
O=C1Nc2ccccc2/C1=N/N=C/c1ccc(OC2OC(CO)C(O)C(O)C2O)cc1 (stereo not drawn)	97.5%
C=CC(=O)Nc1cccc(C)c1Nc1cc(-c2cccnc2Cc2c(C)c(OC)cc(OC)c2C)ncn1	3.02% (active)
OC(COc1cccc2ccccc12)CN1CCN(c2ccccc2)CC1 (stereo not drawn)	99.8%
CC(=O)Nc1cccc(C2=CC(c3ccc(C)cc3)n3ncnc3N2)c1 (stereo not drawn)	95.3%
O=C(CC12CC3CC(CC(C3)C1)C2)NCCOCCOCCNC(=O)c1cc2c(o1)C(=O)c1ccccc1C2=O	-96.1% (active)
N=C(N)c1ccc(-c2ccc(/C=C/c3ccccc3)s2)cc1	17.2%
CNC1(C#N)CCN(Cc2ccccc2)CC1	100%
O=C(/C=C/C12c3ccccc3C(c3ccccc31)C1C(=O)N(c3ccccc3)C(=O)C12)c1ccc(Cl)cc1 (stereo not drawn)	0.701% (active)
CCNCCNc1cc(-c2ccc(Cl)cc2)c(C#N)c2nc3ccccc3n12	-91.4% (active)
CN(C)c1ccc2cc(-c3ccccc3F)c(N)nc2c1	-16.4% (active)
O=C1Nc2ccccc2/C1=N/N=C/c1c[nH]c2ccccc12	78%
COc1ccc(/C=C(\C#N)n2nnc3ccccc32)cc1	-46.4% (active)
N#Cc1c(Oc2ccc([N+](=O)[O-])cc2)nc2sc3cc(Cl)ccc3n2c1=N	106%
O=C(NCCOCCOCCOCCNC(=O)c1cc2c(o1)C(=O)c1ccccc1C2=O)NC12CC3CC(CC(C3)C1)C2	-63.5% (active)
O=C(Oc1ccc([N+](=O)[O-])cc1)c1ccc(CBr)cc1	97%
CCn1c(Sc2nnc(NC(=O)CCN3CCCC3)s2)nc2c1c(=O)n(C)c(=O)n2C	98.4%
CC(=[N-])N1CCC[C@@H](Nc2c3ccccc3nc3ccccc23)C1.[Cl][Pt].[NH-]CCC[NH-]	36.9%
